aSyn UTR act: Activators via SNCA 5'UTR binding, MLPCN | alpha-synuclein 5'UTR reporter, activators screen | AID 1814 | 300,000 compounds, 7.1% hits | activity score, % (tested at 7.5 µM), hits read low; in the data active = activity score below about -60%
Numbers without * were called inactive. The list is a sample of the results.

SMILES | aSyn UTR act
CCCCCCSc1ccc(-c2nc3ccccn3c2NCCCC)cc1 | -113*
CCOC(=O)C1CCN(C(=O)c2c(C)oc3c2C(=O)c2ccccc2C3=O)CC1 | 72
CC(C)CC[n+]1ccccc1/C=C/c1ccc(N(C)C)cc1 | 79
COc1ccc(Nc2nc(N)c([N+](=O)[O-])c(NC3CCCCC3)n2)cc1 | 62
Cc1ccc2nc(-c3ccc(-c4cccc(Cl)c4)cc3)c(NCc3ccccc3)n2c1 | -68*
O=C(N/N=C/c1ccco1)c1cc(-c2ccc3ccccc3c2)n[nH]1 | -75*
N#C/C(=C\c1ccc(OCc2ccc(F)cc2)cc1)C(=O)Nc1cccc(C(=O)O)c1 | -108*
CCOC(=O)CCSc1nc(C)c2cc(OC)ccc2n1 | -123*
Cc1ccc(C(=O)Nc2ncccc2S(=O)(=O)c2ccccc2)cc1 | -154*
Cc1cc(N)c2cc(NC(=O)/C=C/c3ccccc3Cl)ccc2n1 | 107
Cc1sc2c(c1C)CN(CCN1CCOCC1)CN2C(=O)c1ccccc1 | -82*
Cc1c(C(=O)N2CCc3ccccc32)oc2ccccc12 | -126*
COc1cccc(/C(C)=N/NC(=O)c2ccc(N(C)C)cc2)c1 | -101*
CCOC(=O)C1=C(CSc2nc(-c3ccccc3)ccc2C#N)OC(N)=C(C#N)C1c1cccnc1 (stereo not given) | -84*
COc1ccc2nc3ccccc3nc2c1N | -67*
CC(=C/c1ccc(C(C)C)cc1)/C=N/NC(=O)CSc1ccccn1 | -164*
CCc1ccc(NC(=O)Nc2ccsc2C(=O)OC)cc1 | -65*
CSc1ccc(C2N=C(c3ccccc3)NO2)cc1 (stereo not given) | -128*
Cc1c(C(C)(C)C)sc(=NC(=O)c2ccccc2O)n1C | -125*
CC(C)(C)c1nnc(N/N=C/c2ccccc2O)n(N)c1=O | 110
Cc1cccc(NC(=O)CSc2nnc(-c3ccccc3C)o2)c1 | -94*
COc1ccc(NC(=O)c2c(NC(=O)CCC(=O)O)sc(-c3ccccc3)c2C)cc1 | -76*
Nc1c(-c2ccc(Cl)cc2)cnc2c(-c3ccc(F)cc3)cnn12 | -95*
c1ccc(Oc2ccc3ccccc3n2)cc1 | -129*
CCOC(=O)Cc1csc(NC(=O)c2c(O)c3ccccc3n(CC(C)C)c2=O)n1 | 75
SMILES | aSyn UTR act
O=C(Nc1ccc2c(c1)CCCN2C(=O)c1ccco1)c1cc([N+](=O)[O-])ccc1Cl | -94*
CCOc1ccc(OCc2ccc(C(=O)N/N=C(\C)c3ccccn3)cc2)cc1 | 64
C=CCc1cccc(/C=C/c2cc(=O)c3ccccc3[nH]2)c1O | -71*
O=[N+]([O-])c1ccccc1S(=O)(=O)c1ccccc1 | -79*
Cn1nc(-c2ccc(Cl)cc2)c2cc(C(=O)NCCCN3CCOCC3)sc21 | -134*
Cc1nc2cc(-c3ccc(F)cc3)[nH]n2c(=O)c1C | -129*
Nc1ccc(-c2nc3c(Cl)cc(N)cc3[nH]2)cc1 | 85
C=CCN(CC=C)S(=O)(=O)c1ccc2nc(NC(=O)C3CCCO3)sc2c1 (stereo not given) | -89*
O=[N+]([O-])c1cc(-c2nnc(-c3ccccc3)o2)ccc1Oc1ccc(Cl)cc1 | -95*
C/C(=N/N=C(\C)c1ccccc1O)c1ccccc1O | -115*
CC(C)(C)C(=O)/C(=C\c1ccc([N+](=O)[O-])cc1)n1cncn1 | -277*
C/C(=N\NC(=O)c1c(Cl)c(C)nn1C)c1cccc(NC(=O)COc2ccccc2)c1 | -80*
COc1ccccc1-c1nnc(Nc2nc3c(OC)cccc3s2)o1 | 81
CCN(Cc1ccccc1)c1ccc(/C=N/N=C(N)N)cc1 | 94
COc1ccc(SC[C@H](CC(C)C)N2CCN(C)CCC2=O)cc1 | -86*
Cc1nc2ccccc2nc(=O)c1NNc1ccccc1 | -241*
O=C(CSc1nc2ccccc2o1)Nc1ccc(N2CCOCC2)cc1 | -147*
CSc1nnc2c(n1)[nH]c1c(C)cccc12 | -107*
O=S(=O)(/C(=C/c1ccc(C(F)(F)F)cc1)c1nc2ccccc2[nH]1)c1ccccc1 | -62*
CCCc1nc(Nc2nc3ccccc3o2)nc(C)c1C(=O)OCC | -80*
N#CC(Cc1ccc(OC(F)F)cc1)c1nc2ccccc2[nH]1 (stereo not given) | -157*
CCN1C(=O)c2cccc3c(NC(=O)c4ccc5c(c4)OCCO5)ccc1c23 | -79*
O=C(N/N=C(\c1ccccc1)c1cccnc1)c1cccc(F)c1 | 80
Nc1sc(-c2ccccc2)n[n+]1Cc1cccc2cccnc12 | 53
CCn1c(/C=C\c2ccccc2C)nc2ccccc2c1=O | -63*
SMILES | aSyn UTR act
Fc1ccc(Nc2ccc(-c3ccc(F)cc3)nn2)cc1 | -161*
Oc1csc(Cc2nc(-c3ccccc3F)cs2)n1 | -169*
Nc1nc2c(s1)CCc1c-2cnn1-c1ccccc1 | -80*
CN1CCN(/N=C/c2ccc(-c3ccccc3)cc2)CC1 | -133*
O=c1[nH]c2ccccc2nc1/C=C/c1ccc(O)cc1 | -214*
Cc1cc(/C=C(/C#N)C(=O)Nc2ccccc2)c(C)n1-c1cccnc1 | -160*
Clc1ccc(-n2ncc3c(NCc4cccnc4)ncnc32)cc1Cl | -87*
O=C(NCc1cccs1)c1cc(-c2ccccc2)on1 | -112*
O=C(Nc1ccccn1)c1cc2cc([N+](=O)[O-])ccc2s1 | -158*
CC1=CC(C)(C)N(C(=O)CNC2CCCC2)c2cc(C)ccc21 | -107*
N/C(=N\OC(=O)c1cc([N+](=O)[O-])ccc1Cl)c1cccnc1 | 88
CCC(C)[C@H](NC(=O)N1CC(=O)Nc2ccccc21)C(=O)Nc1ccccc1C (stereo not given in full) | -95*
CCN(CC)CC(=O)Nc1ccc(C)cc1Br | -77*
Cc1ccc(C(=O)Nc2ccc(F)cc2)o1 | -73*
O=C(NC(=S)Nc1ccc(CN2CCOCC2)cc1)c1ccc2c(c1)OCCO2 | -116*
c1ccc2c(c1)NC1(CCCCC1)n1c-2nc2ccccc21 | -126*
CC(/C=C1\NC(=S)NC1=O)=C\c1ccccc1 | -62*
COc1ccccc1-c1cc(C(=O)Nc2cc(C)on2)no1 | -146*
CN(C)CCNc1oc(/C=C/c2ccccc2)nc1C#N | -98*
Cc1nn(-c2ccccc2)c(Cl)c1/C=N/Nc1nnc(C)c(=O)[nH]1 | -62*
Cc1nc2c(-c3ccccc3)cnn2c(N2CCOCC2)c1C | -191*
O=C(COC(=O)c1ccccc1-n1cnnn1)c1ccc(Br)cc1 | -95*
COc1ccc(Cl)cc1C(=O)Nc1ccc(Br)c(C)n1 | -78*
N#Cc1ccc(-c2csc(NC(=O)C3CC3)n2)cc1 | -64*
N/C(=N\OC(=O)Cc1ccccc1)c1ccccn1 | -77*
SMILES | aSyn UTR act
Cc1ccc(-n2c(C(C)C)nc3oc4ccccc4c(=O)c3c2=O)cc1 | -111*
COc1ccc(NC(=O)c2nc3nccc(C)n3n2)cn1 | -72*
Cc1ccc(OCc2cnc(Cl)s2)c(C)c1 | -134*
CC1CCN(c2ccc(NC(=O)c3ccccc3[N+](=O)[O-])cc2)CC1 | -70*
c1ccc(OCCOc2ccccc2-c2nnco2)cc1 | -64*
Cn1nc(-c2ccc(Cl)cc2)c2cc(C(=O)N3CCN(c4ccccc4)CC3)sc21 | -65*
Cc1ccc(Nc2ncccc2C(=O)O)cc1C | -104*
S=C(Nc1ccccc1)Nc1nccs1 | -177*
O=C(NNC(=S)NC(=O)c1sc2ccccc2c1Cl)c1ccc(Cl)cc1 | -67*
c1ccc(Cc2cc(-c3ccccc3)on2)cc1 | -130*
Cc1cccc(N2CCN(C(=O)c3ccc(CS(=O)(=O)c4ccccc4C)o3)CC2C)c1 (stereo not given) | 97
CN(/N=C/C=C/c1ccccc1)c1cc(=O)n(C)c(=O)[nH]1 | -65*
O=C(N/N=C(\Cc1ncc[nH]1)c1ccccc1)c1ccccc1 | 74
COC(CN(C(=O)CCl)C(C(=O)NC1CCCCC1)c1ccccc1C)OC (stereo not given) | -71*
Cc1ccc(NCCC(=O)c2ccc(Cl)cc2)cc1C | -99*

Assay outcomes: PubChem BioAssay, Broad Institute
